Results on 28 compounds are retold here after PubChem BioAssay AID1220 (Sanford-Burnham Center for Chemical Genomics, 2008).

Hit rate of the full screen: of about 190,000 compounds, about 1,300 (0.68%) were called active. The sample as a whole holds a higher share of actives than the screen did. Values without a mark were called inactive. No stated cut-off is given here; in the data, active means inhibition above about 50%; inactive means the rest.

Sequence of Mannose-6-phosphate isomerase (Homo sapiens) (P34949 whole entry, looked up): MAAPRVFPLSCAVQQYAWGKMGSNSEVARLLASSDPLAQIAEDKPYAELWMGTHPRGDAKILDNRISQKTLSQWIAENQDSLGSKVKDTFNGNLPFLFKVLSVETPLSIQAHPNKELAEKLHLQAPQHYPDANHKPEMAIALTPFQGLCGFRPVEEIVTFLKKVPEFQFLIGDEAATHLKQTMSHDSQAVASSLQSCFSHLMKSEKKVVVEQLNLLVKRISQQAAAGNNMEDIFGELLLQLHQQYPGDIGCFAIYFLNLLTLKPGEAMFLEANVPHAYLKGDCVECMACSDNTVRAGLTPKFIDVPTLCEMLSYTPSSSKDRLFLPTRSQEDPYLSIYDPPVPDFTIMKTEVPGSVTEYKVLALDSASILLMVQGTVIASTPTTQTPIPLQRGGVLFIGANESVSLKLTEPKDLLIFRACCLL

This experiment addresses Mannose-6-phosphate isomerase (Homo sapiens) (UniProt P34949). As to the kind of experiment: MPI inhibition at elevated mannose 6-phosphate – biochemical, fluorescence intensity, high mannose 6-phosphate, primary screen (AID 1220). The conditions noted are these: recombinant PMI enzyme, coupled fluorescence intensity; at 20 µM; active compounds read high.
Broadly, the inhibition is the change of the read-out against control, counted positive when it falls. As for `CCN1CCN(c2ccc(N)cc2)CC1`, the inhibition was 35.6%.
For the compound `COc1cc2c(cc1O)CC1c3c(cc(O)c(OC)c3-2)CCN1C` (stereo not drawn), the inhibition was 52.5% (active).
To `CC(C)CNC(=O)c1c(N)n(Cc2ccc3c(c2)OCO3)c2nc3ccccc3nc12` belongs 35.4%.
To `Cc1cc(N2CCCC2)ccc1C=C(C#N)C#N` belongs 7.1%.
In the case of `CC(=O)c1ccc2c(c1)C1C(Cl)C(Sc3ccccc3[N+](=O)[O-])CC1C(c1ccccc1[N+](=O)[O-])N2` (stereo not drawn), the inhibition was 63.2% (active).
`O=C(NC(=O)N1CCC2(CC1)OCCO2)c1ccc(Cl)cc1`: the inhibition was 11.1%.
`Cc1cc(OCC(=O)Nc2c(C)n(C)n(-c3ccccc3)c2=O)c2c3c(c(=O)oc2c1)CCC3`: the inhibition is 10.1%.
The figure for `CCOc1ccccc1-n1c(O)c(C=NCCCN(CC)CC)c(=O)[nH]c1=O` is -2.3%; for `CN1C[C@H](CO)C=C2c3cccc4[nH]cc(c34)C[C@H]21` it is 65.5% (active); for `COc1ccc(OC)c(N2C(=O)NC(=O)C3(Cc4cc(C)ccc4N(C)C3)C2=O)c1` (stereo not drawn) it is -2.8%.
To `COc1ccc(OC)c(N2C(=O)NC(=O)/C(=C\c3ccc([N+](=O)[O-])s3)C2=O)c1` belongs -46.8%; to `O=c1[nH]c(=O)n(Cc2ccc(F)cc2)c(O)c1C=NCC1CCCO1` (stereo not drawn), -20.4%.
As to `COc1ccc(N=C(C)c2c(O)n(C)c(=O)n(C)c2=O)c(OC)c1`, the inhibition is -2.6%.
Take `CC(C)CNC(=O)c1c(N)n(Cc2ccco2)c2nc3ccccc3nc12`: the inhibition was -12.2%.
As for `COc1ccc(CN2CCCC(C(=O)c3sccc3C)C2)cc1O` (stereo not drawn), the inhibition was 1.4%.
Turning to `CCN(CC)S(=O)(=O)c1ccc(N=Cc2c(O)n(-c3ccccc3)c(=O)[nH]c2=O)cc1`, the inhibition was -8.6%.
As to `Cc1ccc2cc(C=C(C#N)C#N)c(Cl)nc2c1`, the inhibition was 57.1% (active).
To `CC1CN(c2ccc([N+](=O)[O-])cc2Cl)CCN1` (stereo not drawn) belongs 49.1%; to `CN1C(=O)C(Cc2cccc3ccccc23)C(=O)N(C)C1=O`, -9.1%; to `O=[N+]([O-])c1ccc(N2CCNCC2)c2ncccc12`, 29%.
To `CCCNC(=O)c1c(N)n(Cc2ccc3c(c2)OCO3)c2nc3ccccc3nc12` belongs 27.5%; to `CN(C)c1ccc(N=Cc2c(O)n(CCC3=CCCCC3)c(=O)[nH]c2=O)cc1`, 28.9%; to `COc1cc(CN2CCCC(C(=O)c3sccc3C)C2)cc(OC)c1O` (stereo not drawn), 65.3% (active).
Take `COCCCn1c(N)c(C(=O)Nc2sc3c(c2C(=O)OC)CCCC3)c2nc3ccccc3nc21`: the inhibition is 24.1%.
To `CCC(C)NC(=O)CN1C(=O)CN=C(c2ccccc2)c2ccccc21` (stereo not drawn) belongs -11.3%; to `Cc1cccc(NC(=O)N2CCCC2)c1`, -7.3%; to `O=C(N/N=C/c1c(O)n(CCc2ccc(F)cc2)c(=O)[nH]c1=O)c1ccncc1`, 53% (active).
For `CC(=O)c1ccc2c(c1)C1C(Cl)C(Sc3ccccc3[N+](=O)[O-])CC1C(c1ccccc1)N2` (stereo not drawn), the inhibition is -67.2%.
